Screening data (PubChem BioAssay)
An excerpt weighted towards active compounds, which were near 3.9% of everything screened.
Cardio protect – myocardial damage modulation in H9c2 cells; protection from H2O2 cell death, % at 20 µM; H9c2 cardiomyocytes, H2O2 injury protection, ATPLite, 2 h; actives 0.63% (n = 360,000);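 active = compounds giving at least 50% protection of heart cells from peroxide-induced death in the single-dose screen, raw or plate-pattern-corrected value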;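 note: 0% = DMSO wells with peroxide and 100% = DMSO wells without peroxide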
ALR inh – human ALR oxidase inhibition via reduced H2O2 | P55789 | purified ALR, DTT oxidation, H2O2 HRP-luminol luminescence | inhibition, % (test concentration not listed) | actives 3.8% (n = 290,000) | AID 485317;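 active = mean replicate inhibition above about 79%, with every replicate also reaching it, limit read from the data; inconclusive = only one of the two criteria met; inactive = mean below limit and not every replicate reaching it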
SUMO HTRF inh – inhibitors of human SUMOylation (UBC9) | P63279 | HTRF SUMOylation assay, SAE1/SAE2 + UBC9, in vitro | inhibition, % at 35 µM | actives 0.36% (n = 290,000) | AID 2006; in the data active = inhibition above about 50%, passing the limit was not always enough; inconclusive = no clear call, values can overlap the other calls
NTR1 agonist – activates human neurotensin receptor 1; P30989; NTR1-U2OS beta-arrestin-GFP spot imaging, agonist mode; activation, % at 20 µM; actives 0.17% (n = 330,000); AID 493036;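 active = activation at or above 40% of the spot to cytoplasm intensity ratio, with at least 20 cells analyzed; inconclusive = wells under 20 cells, flagged as cytotoxic or low count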;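 note: 0% = DMSO without peptide and 100% = 100 nM NTR1 peptide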
Target sequence (P30989 whole entry, looked up): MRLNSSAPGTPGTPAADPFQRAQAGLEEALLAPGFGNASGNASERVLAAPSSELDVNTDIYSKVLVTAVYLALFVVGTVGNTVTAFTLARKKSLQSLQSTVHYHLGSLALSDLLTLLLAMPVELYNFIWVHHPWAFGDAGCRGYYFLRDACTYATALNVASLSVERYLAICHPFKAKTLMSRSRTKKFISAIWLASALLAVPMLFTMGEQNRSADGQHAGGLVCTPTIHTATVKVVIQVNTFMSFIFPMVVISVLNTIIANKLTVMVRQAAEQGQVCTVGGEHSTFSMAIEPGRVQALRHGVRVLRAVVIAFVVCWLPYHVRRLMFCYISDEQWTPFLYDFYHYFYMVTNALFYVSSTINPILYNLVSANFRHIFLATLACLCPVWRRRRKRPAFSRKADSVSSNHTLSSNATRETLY
An asterisk follows results filed as active; ? = inconclusive; / = no result shown.

SMILES	Cardio protect	ALR inh	SUMO HTRF inh	NTR1 agonist
Cc1ccc(NC(=O)CSc2nc3ncc(Br)cc3[nH]2)cc1C	-11	-1	-23	3
CCCCOC(=O)Nc1ccc(N2CCCCC2)cc1	-9	78*	-16	-2
COc1ccccc1-n1cc(-c2ccccc2)[nH]c1=S	-6	50	-8	1
COc1ccc(C2/C=C\CN(C(=O)c3ccc(C)cc3)[C@H](Cc3ccccc3)C(=O)N2Cc2ccc(F)cc2)cc1 (stereo not given in full)	85*	1	-9	1
N#Cc1c(-c2ccccc2)nc(SCC(=O)Nc2ccccc2)[nH]c1=O	1	98*	12	/
COc1ccccc1N1CCN(S(=O)(=O)c2c(C)[nH]c(=O)[nH]c2=O)CC1	-6	97*	17	0
CCOc1ccc(-c2cn[nH]c2N)cc1	-4	54	23	2
COC(=O)c1ccccc1NC(=O)c1nc2nc(C)cc(C)n2n1	61*	-3	7	1
COc1ccc(NC(=O)CSc2n[nH]c(=O)n2C2CC2)cc1Cl	4	/	/	1
C=CCn1c(SCCN2C(=O)c3ccccc3C2=O)nc2scc(-c3ccccc3)c2c1=O	2	-10	-99	3
Cc1cc(C)c(S(=O)(=O)Nc2ccc3c4c(cccc24)CC3)c(C)c1	-22	-2	-17	10
CCCCOCCCNC(=O)c1c(-c2ccccc2)noc1C	-13	-11	20	0
CC1CCC(C(C)C)C(OCC(O)CNC(C)(C)C)C1 (stereo not given)	5	-11	-8	1
Cn1c2ccccc2c2cc(C(=O)N3CCN(CCO)CC3)sc21	1	99*	8	0
Cc1cnc(CN2CCc3c([nH]c4ccccc34)C2C2CCCCC2)[nH]1 (stereo not given)	-3	17	4	1
N#Cc1ccc(OC(=O)Cc2ccsc2)cc1	6	25	14	1
COc1ccc2nc3cc(Cl)ccc3c(Nc3cc(CN4CCCC4)c(O)c(CN4CCCC4)c3)c2n1	50*	99*	6	8
Cc1ccc(-c2cc(C(=O)N3CCC(C)CC3)c3ccccc3n2)cc1	-6	-9	5	2
CC(C)Oc1ccc(C(=O)Nc2ccccc2N2CCCC2)cc1	2	98*	17	0
Cc1ccc(C(=O)NC(=S)NCc2cccnc2)cc1C	-9	-1	15	1
Nc1nc2nccc(-c3ccco3)n2n1	-6	-6	27	0
C#CCOc1ccc(/C=C2/C(=O)NN(c3ccc(F)cc3)C2=O)cc1OC	-1	98*	-6	2
Cc1nnc(NC(=O)c2cc(S(=O)(=O)N(C)C)ccc2N2CCCC2)s1	10	/	/	-2
COc1cc(/C=N/NC(=O)c2cccnc2)cc(Br)c1O	3	81*	8	0
O=C(COC(=O)Cc1n[nH]c(=O)c2ccccc12)Nc1c(Cl)cccc1C(F)(F)F	25	-4	/	0
SMILES	Cardio protect	ALR inh	SUMO HTRF inh	NTR1 agonist
CC(Sc1nnc(-c2ccco2)o1)C(=O)Nc1ccc(OC(F)F)cc1 (stereo not given)	-1	-5	/	-1
Cc1c(C(=O)NNC(=S)Nc2ccc(S(N)(=O)=O)cc2)oc2ccccc12	6	99*	-26	0
CCOC(=O)c1ccc(-c2ccc(/C=C(\C#N)C(=O)NCC3CCCO3)o2)cc1 (stereo not given)	52*	7	10	13
CCNC(=O)c1c(C)[nH]c(C(=O)OCC)c1C	2	3	26	2
CCC(=O)OCCNc1cc(Sc2nc3ccccc3s2)c2nonc2c1[N+](=O)[O-]	-22	-22	88	31
COc1cc(C)c(C(=O)Oc2cc(C)c(C(=O)O)c(O)c2C)c(O)c1C	-12	97*	/	-1
COc1ccc2[nH]c(=O)c(CN(c3ccccc3OC)S(=O)(=O)c3ccccc3)cc2c1	68*	/	-4	2
CC(=O)c1ccc2c(c1)C1C=CCC1C(c1ccncc1)N2 (stereo not given)	11	-16	15	0
Cc1ccc2nc(SCC(=O)Nc3ccc(C)c([N+](=O)[O-])c3)[nH]c2c1	-4	87*	-19	6
O=C1C=C(c2ccccc2)C[C@@H](c2ccc(Cl)cc2)C1	3	1	/	9
Cc1cc(NC(=O)CSc2nccn2-c2ccc(Cl)cc2)no1	1	99*	28	-1
CCOC(=O)C1CCN(S(=O)(=O)c2cccc(-c3cn4cc(C)ccc4n3)c2)CC1	-25	-4	-3	4
O=S(=O)(NCC(c1ccco1)N1CCN(c2ccccc2F)CC1)c1ccccc1 (stereo not given)	-9	1	-7	-1
COc1nc(-c2ccccc2)cc(-c2ccccc2)n1	11	/	10	4
COc1ccccc1C(=O)Nc1ccnn1C1CCN(Cc2cn(C)c3ccccc23)CC1	10	-2	8	-1
